Test results as given in PubChem BioAssay (NCI).
Compounds without any hit were thinned out: in the full panel of roughly 79,000, 15% have a hit. A number with no mark means an inactive call. Activity calls are given as the source filed them. Rule as the data show it: active = growth inhibition above about 70%; inactive = the rest.

Legend:
[1] = NCI Yeast Anticancer Drug Screen. Data for the rad50 strain (AID 155);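 also: 0% = growth of vehicle-only cultures of the same strain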; conditions: S. cerevisiae rad50 strain growth inhibition, stronger effect = higher value
Outline: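 Readout: growth inhibition relative to vehicle-treated cultures. Compound exposure was carried out in a genetically defined yeast strain deficient in DNA damage repair.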

[2] = NCI Yeast Anticancer Drug Screen. Data for the mec2-1 strain (AID 157); conditions: S. cerevisiae mec2-1 strain, stronger effect = higher value
Outline: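 mec2-1 yeast strain, carrying an alteration in DNA damage repair or cell cycle control, was exposed to compounds; growth inhibition was measured relative to vehicle-treated controls.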

[3] = NCI Yeast Anticancer Drug Screen. Data for the sgs1 mgt1 strain (AID 161);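 also: 0% = growth of cultures given vehicle only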; conditions: S. cerevisiae sgs1 mgt1 strain, stronger effect = higher value
Outline: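 Percent growth inhibition was derived by comparing compound-exposed mutant yeast with vehicle-exposed cultures. The strain carries alterations in DNA damage repair.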

[4] = NCI Yeast Anticancer Drug Screen. Data for the cln2 rad14 strain (AID 165);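 also: 0% = growth equal to vehicle treated cultures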; conditions: S. cerevisiae cln2 rad14 strain, stronger effect = higher value
Outline: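 Yeast carrying cln2 and rad14 alterations (cell cycle control and DNA damage repair) were exposed to compounds. Growth inhibition was measured against vehicle-treated controls.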

[5] = NCI Yeast Anticancer Drug Screen. Data for the bub3 strain (AID 167); conditions: S. cerevisiae bub3 mutant strain, stronger effect = higher value
Outline: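 Readout: yeast growth inhibition, expressed relative to vehicle-only wells. The test organism is a mutant strain from a panel with lesions in DNA repair or checkpoint genes.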

[6] = NCI Yeast Anticancer Drug Screen. Data for the mlh1 rad18 strain (AID 175); conditions: S. cerevisiae mlh1 rad18 strain growth inhibition, stronger effect = higher value
Outline: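 Growth inhibition of the yeast strain was measured after compound exposure and expressed relative to vehicle-treated controls. The strain carries defined defects in DNA damage repair.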

[7] = at 5.0 µM (retest, dose inferred, filed as 0.5)
[8] = at 50.0 µM (retest, dose inferred, filed as 5.0)

Structure (SMILES) | growth inhibition [1, 7] | growth inhibition [1, 8] | growth inhibition ([1]; at 50.0 µM) | growth inhibition [2, 7] | growth inhibition [2, 8] | growth inhibition ([2]; at 50.0 µM) | growth inhibition [3, 7] | growth inhibition [3, 8] | growth inhibition ([3]; at 50.0 µM) | growth inhibition [4, 7] | growth inhibition [4, 8] | growth inhibition ([4]; at 50.0 µM) | growth inhibition [5, 7] | growth inhibition [5, 8] | growth inhibition ([5]; at 50.0 µM) | growth inhibition [6, 7] | growth inhibition [6, 8] | growth inhibition ([6]; at 50.0 µM)
CC(=O)N/N=C/c1ccc([N+](=O)[O-])o1 | 13% | 34% | 70.2% (active) | 2% | 22% | 43.1% | 12% | 50% | 81.8% (active) | 5% | 13% | 35.5% | 5% | 22% | 58.5% | 17% | 61% | 84.8% (active)
CCCCCCCCCCCCCCCC(=O)NCC[N+](C)(CC)CC | -32% | 0% | 57.4% | -6% | -11% | 27.4% | -4% | 30% | 72.2% (active) | 1% | -15% | 17.9% | 2% | 19% | 10.5% | -8% | 7% | 29.5%
O/N=C1\c2ccccc2-c2ccc(Cl)cc21 | 6% | 35% | 60.5% | -5% | 34% | 50.5% | 3% | 60% | 87.4% (active) | -4% | 27% | 41.4% | -4% | 28% | 74.3% (active) | 8% | 36% | 79% (active)
Fc1ccc(CSC(=S)Nc2ccc(F)cc2)cc1 | 5% | 29% | 69.5% | 0% | 16% | 47.6% | 2% | 29% | 68.3% | -9% | -4% | 32.5% | -6% | 8% | 27.6% | -3% | 19% | 78.7% (active)
O=[N+]([O-])c1ncn(C2OC(CO)C(O)C2O)c1S (stereo not given) | -5% | -3% | -2.85% | 2% | -8% | 24.6% | -1% | -3% | 14.6% | -3% | -5% | 66.1% | -12% | -14% | 1.15% | -6% | -8% | 8.05%
COc1ccc(C2c3cc4c(cc3OC(O)(CO)C2C(=O)O)OCO4)cc1 (stereo not given) (tested in a mixture with another compound) | -6% | 86% (active) | 53.5% | -11% | 75% (active) | 81.3% (active) | -6% | 40% | 27.8% | -6% | 90% (active) | 37% | -18% | 95% (active) | 87% (active) | -8% | 89% (active) | 81.8% (active)
CCOc1ccccc1N=Nc1ccc2oc(=O)c(C(=O)Nc3cccc(C)c3)cc2c1 | 3% | 13% | 52.1% | 3% | -2% | 25.9% | 8% | -5% | 64.8% | -4% | 4% | -76% | -4% | -12% | 9.9% | 3% | 12% | 89% (active)
Cc1ccc(Oc2ccc(C(=O)C(CN(C)C)CN(C)C)cc2)cc1 | 93% (active) | 98% (active) | 92.1% (active) | 93% (active) | 96% (active) | 98% (active) | 95% (active) | 98% (active) | 51.4% | 75% (active) | 95% (active) | 95.6% (active) | 91% (active) | 96% (active) | 96.2% (active) | 96% (active) | 96% (active) | 97.1% (active)
CC1CC(C)CC(C(O)(C(=O)O)C2CC(C)CC(C)C2)C1 (stereo not given) | 23% | 99% (active) | 99.2% (active) | 18% | 99% (active) | 97% (active) | 10% | 99% (active) | 99.5% (active) | 82% (active) | 100% (active) | 78.5% (active) | 29% | -34% | 94% (active) | 18% | 99% (active) | 99.5% (active)
C/C(=N/NC(N)=O)C1CC(CCC2([N+](=O)[O-])CCC(C)(O)C(/C(C)=N\NC(N)=O)C2)([N+](=O)[O-])CCC1(C)O (stereo not given) | 5% | -5% | 10.6% | 4% | 0% | 14.1% | 3% | -1% | -6.4% | 5% | -7% | 9.6% | 7% | -3% | 96.7% (active) | 1% | 3% | 2.1%
